14 compounds from the supplement of paper PMC9948646 can be followed below.

The structures appear in SMILES notation. A number with no mark means an inactive call.

For the test, the system named is gramicidin D channels in DC22:1PC lipid vesicles (bilayer-modifying potency). The test is described as follows: initial Tl+ fluorescence quench rate relative to no-drug control (NormRate, gramicidin monomer-dimer shift) (ratio (fold of control)); higher = stronger bilayer-modifying effect (equilibrium shifted toward conducting dimers), active = 1.5 or more. Conditions: 10 µM; lipid concentration 50 µM; temperature: 25 °C. The protocol:
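Stopped-flow fluorescence quench assay: ANTS-loaded DC22:1PC large unilamellar vesicles doped with gramicidin D (1:2000), 50 µM lipid, equilibrated 10 min with 10 µM drug (0.1% DMSO), mixed with Tl+ quench buffer at 25°C. Initial quench rate (Tl+ influx) was fitted with a modified stretched exponential and normalised to the no-drug control rate (NormRate); duplicates from two independent LUV preparations (triplicates for 7 drugs).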
As to `Cc1nn(C)c(C)c1NS(=O)(=O)c1c(Cl)cc(-c2ccnc(N3CCNCC3)c2)cc1Cl`, the “initial Tl+ fluorescence quench rate” value is 1.38.

For the compound `CCc1nn(C)c(C(=O)NCc2ccc(Oc3ccc(C)cc3)cc2)c1Cl`, the “initial Tl+ fluorescence quench rate” value is 2.89 (active). As for `O=C1O[C@@H](COc2ccon2)CN1c1cc(F)c(C2=CCN(Cc3ccccc3)CC2)c(F)c1`, the “initial Tl+ fluorescence quench rate” value is 1.31.

Consider `CO/N=C(\C(=O)OC)c1ccccc1CO/N=C(\C)c1cccc(C(F)(F)F)c1`, for which the “initial Tl+ fluorescence quench rate” value was 1.36. As for `Cc1nn(Cc2ccccc2)c(Cl)c1C(=O)NC1CCCCCC1`, the “initial Tl+ fluorescence quench rate” value is 1.1. To `Nc1c2c(nc3sc4c(c13)CCCC4)CCCC2` belongs 1.07; to `CC1(C)OB(O)c2ccc(C3=NO[C@@](c4cc(Cl)c(F)c(Cl)c4)(C(F)(F)F)C3)cc21`, 4.11 (active); to `Cc1cc(C2=NO[C@@](c3cc(Cl)c(F)c(Cl)c3)(C(F)(F)F)C2)ccc1C(=O)NCc1ccc2c(c1)C(C)(C)OB2O`, 4.21 (active). As for `CC(C)(C)[C@@H](O)[C@H](Oc1ccc(-c2ccccc2)cc1)n1cncn1`, the “initial Tl+ fluorescence quench rate” value was 2.39 (active). To `C[C@@H]1CO[C@](Cn2cncn2)(c2ccc(Oc3ccc(Cl)cc3)cc2Cl)O1` belongs 2.49 (active). For `CO[C@@H]1CN(c2ccc(C#C[C@@]3(O)CN4CCC3CC4)c(Cc3ccccc3)n2)C[C@H]1O` the value was 1.06; for `Cc1cccc(C(=O)Nc2ccnc(N(C)C3CCN(CC(C)C)CC3)c2)c1`, 1.12; for `CO/C=C(/C(=O)OC)c1ccccc1Oc1cc(Oc2ccccc2C#N)ncn1`, 1.05. To `O=C1O[C@@H](CO)CN1c1cc(F)c(C2=CCN(Cc3ccccc3)CC2)c(F)c1` belongs 1.13.
